Eight compounds from PubChem BioAssay (NCI) can be followed below.

Holding throughout (assay): NCI-60 one-dose screen, 48 h (100 = growth as untreated, 0 = no growth, -100 = all killed)
Details in all cases: 10 µM unless noted

Assay [1] relates to SK-MEL-2 melanoma.
The test system of assay [2] is EKVX NSCLC.
Assay [3] concerns SN12C renal.
For assay [4], the system named is UO-31 renal.
For assay [5], the system named is TK-10 renal.
Assay [6] relates to ACHN renal.
Assay [7] deals with CAKI-1 renal.
Assay [8] has as its system A498 renal.
The test system of assay [9] is CCRF-CEM leukemia.
For assay [10], the system named is MOLT-4 leukemia.
In assay [11] the test system is SR leukemia.
In assay [12] the test system is RPMI-8226 leukemia.
For assay [13], the system named is OVCAR-5 ovarian.
The test system of assay [14] is OVCAR-4 ovarian.
Assay [15] deals with SK-OV-3 ovarian.
For assay [16], the system named is IGROV1 ovarian.
Assay [17] concerns OVCAR-3 ovarian.
Assay [18] has as its system HS 578T breast.
Assay [19] has as its system OVCAR-8 ovarian.
In assay [20] the test system is NCI/ADR-RES ovarian.

Compounds without any hit were thinned out: in the full panel of roughly 83,000, 20% have a hit.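 Plates (96-well) were seeded with cells, treated with compound at one concentration, and incubated for 48 hours before percent growth was determined.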 Unmarked numbers belong to inactive results. Calls of active or inactive are those of the source. How the source made its calls: active means growth percent below 10; inactive means the rest.

For `COc1ccc(OC)c(Cn2cc(C#N)c(N)c2C(=O)c2ccc(Br)cc2)c1`, the growth is 4.44% (active) in [1]; 58.2% in assay [2]; 64.4% in assay [3]; 34.6% in [4]; 62.4% in [5]; 84.9% in assay [6]. Further, the growth in assay [7] was 45.2%; in assay [8] it was 86.7%; in [9] it was 44.3%; in assay [10] it was 20.4%; in assay [11], 14.4%; in [12], 58%. For the same compound, the growth in assay [13] was 71.1%; in assay [14] it was 57.1%; in [15] it was 50.9%; in [16] it was 48.7%; in assay [17], 55.9%; in assay [18], 45.2%.
In the case of `Cc1nn(-c2ccccc2)c2nc(C)n(C(=O)N/N=C/c3ccccc3)c(=O)c12`, the growth in assay [1] is 105%; in assay [2], 94.4%; in assay [3], 97.9%; in assay [4], 74.1%; in [5], 123%; in assay [6] it was 94.9%. Further, the growth in assay [7] is 76.9%; in assay [8], 112%; in assay [9], 96.3%; in assay [10], 102%; in assay [11], 115%; in assay [12], 103%. Besides, the growth was 101% in assay [19]; 101% in assay [13]; 95.5% in [15]; 97.6% in assay [16]; 118% in assay [17]; 84.3% in [18]. Moreover, the growth in [20] was 100%.
On to `C=CC(=O)Nc1ccc(C(=O)/C=C/c2ccc(N(C)C)cc2)c(O)c1`, for which the growth was 3.4% (active) in [1]; 17.3% in assay [2]; 5.34% (active) in assay [3]; 1.04% (active) in assay [4]; 23.9% in [5]; -47.5% (active) in assay [6]. The growth in assay [7] was -18.1% (active); in assay [8] it was 42.8%; in assay [9], 11.2%; in assay [10], 7.05% (active); in assay [11], 2.78% (active); in assay [12], 6.01% (active). The growth is -8.4% (active) in assay [19]; 7.71% (active) in assay [13]; 11.7% in assay [15]; 15.8% in assay [16]; -18.3% (active) in assay [17]; 21.7% in assay [18]. Moreover, the growth in assay [20] was 15.3%.
With `O=C(Nc1ccc(Br)cc1)Nc1ccc(-c2ccc3c(c2)NC(=O)/C3=C\c2ccc[nH]2)cc1`, the growth in assay [1] was 36.7%; in [2], 42.3%; in assay [3] it was 52.5%; in [4], 20.6%; in assay [5], 52.3%; in assay [6], 30%. The growth was 31.1% in assay [7]; 105% in assay [8]; 25.3% in assay [9]; 35.6% in assay [10]; 18.4% in assay [11]; 32.2% in [12]. In addition, the growth in assay [13] is 55.3%; in assay [14], 33.9%; in [15], 77.1%; in [16], 46.9%; in assay [17] it was 12.3%; in assay [18], 56%. For the same compound, the growth in assay [20] is 25.7%.
For the compound `Cn1cc(-c2cc3nc(-c4c[nH]c5ccccc45)cc(N)n3n2)c2ccccc21`, the growth in [1] is -65.5% (active); in [2], 55.1%; in assay [3], -78.5% (active); in [4] it was -61.2% (active); in assay [5], 8.91% (active); in assay [6] it was -73.9% (active). The growth was 29.7% in assay [7]; 130% in [8]; -38.1% (active) in assay [9]; -19.4% (active) in [10]; 8.18% (active) in [11]; -21.9% (active) in [12]. Also, the growth in [13] is -39.4% (active); in assay [14], -39.9% (active); in assay [15], 43.2%; in assay [16], -77.5% (active); in assay [17], -76.3% (active); in assay [18] it was -9.04% (active). The growth in assay [20] is -37.8% (active).
For the compound `COc1ccc2[nH]c(=O)c(CSc3ccccc3Nc3nccc(-c4ccc(Cl)cc4)n3)cc2c1`, the growth is 57.9% in [1]; 60% in [2]; -2.68% (active) in assay [3]; 45.8% in assay [4]; 90.3% in assay [5]; 31% in assay [6]. In addition, the growth in assay [7] was -1.64% (active); in assay [8], 85.8%; in assay [9], 28.4%; in assay [10] it was -2.12% (active); in assay [11], -1.58% (active); in assay [12], 30.4%. Moreover, the growth in assay [13] was 84.7%; in [14], 38.3%; in assay [15], 57.7%; in assay [16], 55.9%; in assay [18], 37.1%; in assay [20], 34.4%.
With `CCC1(OC(=O)c2ccccc2SSCCOC(=O)CCCCC2SCC3NC(=O)NC32)C(=O)OCc2c1cc1n(c2=O)Cc2cc3ccccc3nc2-1` (centres undefined), the growth was 103% in assay [1]; 52.1% in [2]; 32.3% in assay [3]; 38.4% in [4]; 94.8% in [5]; 20.3% in assay [6]. Moreover, the growth in assay [7] was 10.5%; in [8] it was 104%; in assay [9], 9.01% (active); in assay [10], 21.8%; in assay [11], 3.84% (active); in assay [12], 33.1%. Moreover, the growth is 37.4% in assay [19]; 97% in assay [13]; 66% in [14]; 46.3% in [15]; 82.9% in assay [18]; 24.2% in [20].
In the case of `Cn1cc(-c2cc3nc(-c4cn(C)c5ncccc45)cc(N)n3n2)c2cc(F)ccc21`, the growth is 83.9% in assay [1]; 69.8% in assay [2]; 51.2% in assay [3]; 52.6% in assay [4]; 74.6% in assay [5]; 17.6% in assay [6]. Moreover, the growth in assay [7] is 12.8%; in assay [8], 138%; in [9], 38.6%; in assay [10], 55.5%; in [11] it was -31.3% (active); in assay [12], 38.1%. For the same compound, the growth in [13] is 47.9%; in [14], 20.2%; in assay [15], 24.4%; in [16] it was 31.9%; in assay [17] it was 43.9%; in assay [18], 47.2%. The growth in [20] is 28.3%.
